High-throughput results as filed in PubChem BioAssay.
Hits are enriched below; roughly 18% of the tested compounds scored in any of these assays.
DT40 TDP1 no CPT = qHTS for Inhibitors of human tyrosyl-DNA phosphodiesterase 1 (TDP1): qHTS in cells in absence of CPT; AID 686978, 2013; Potency, µM (titrated, usually from 46.2 µM), usual class: inhibitors; hit rate 15% among 420,000; DT40 Tdp1-/- hTDP1 cells, no CPT, ATP luminescence, 48 h; further: nearly all actives have a fitted effect of over 55% in size
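Compound effects on proliferation are scored in DT40 Tdp1-/-;hTDP1 cells in the absence of CPT. ATP levels (CellTiter-Glo luminescence) are recorded after a ≥48 hr, 37 °C incubation.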
RORg inh = ROR gamma (mouse) transcription inhibition; Drosophila S2 Gal4-RORgamma UAS-luciferase reporter, 20 h; Potency, µM (doses to about 53.6 µM), actives largely listed as inhibitors; hit rate 5.4% among 310,000; P51450; AID 2551; further: nearly all actives have a fitted effect of over 60% in size
Target sequence (P51450 whole entry, looked up, the tested form may be a part): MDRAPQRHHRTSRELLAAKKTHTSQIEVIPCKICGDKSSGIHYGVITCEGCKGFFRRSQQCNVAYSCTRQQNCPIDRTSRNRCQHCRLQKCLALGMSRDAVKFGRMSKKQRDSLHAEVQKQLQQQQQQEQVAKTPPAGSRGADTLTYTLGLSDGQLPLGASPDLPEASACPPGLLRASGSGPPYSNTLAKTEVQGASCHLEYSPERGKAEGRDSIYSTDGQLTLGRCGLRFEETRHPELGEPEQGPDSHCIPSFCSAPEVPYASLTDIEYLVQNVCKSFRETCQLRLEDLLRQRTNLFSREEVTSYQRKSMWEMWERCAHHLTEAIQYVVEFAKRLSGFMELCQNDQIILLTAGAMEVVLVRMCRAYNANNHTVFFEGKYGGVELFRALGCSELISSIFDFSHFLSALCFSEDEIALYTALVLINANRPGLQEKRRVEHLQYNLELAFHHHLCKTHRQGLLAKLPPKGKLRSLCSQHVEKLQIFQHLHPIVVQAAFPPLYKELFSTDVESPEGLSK
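Compounds are pin-transferred onto Drosophila Schneider cells expressing a copper-inducible Gal4–ROR gamma transactivation domain fusion. After 1 hr, copper sulfate is added to 700 uM final; luciferase is read 20 hr later.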
LDHA inh = inhibitors of human lactate dehydrogenase A; purified LDHA, NADH/diaphorase-resazurin fluorescence; stronger effect = lower value; activity change, % (values are at about 110 or 230 µM); hit rate 0.15% among 480,000; in the data active means activity change below about -30%; inconclusive means mostly about -25% to -30%
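Human LDH5 (2 nM) was incubated with 0.06 mM NADH and 0.2 mM pyruvate for 5 min at room temperature in Tris pH 7.4. Remaining NADH was coupled through diaphorase/resazurin, and resorufin fluorescence was read at 0 and 20 min.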
Gal4-VP16 FLuc = counter-screen for ROR gamma inhibitors: Gal4-VP16 reporter. Drosophila S2 Gal4-VP16 UAS-luciferase, luminescence, 20 h. Potency, µM (titrated, usually from 53.6 µM), usual class: inhibitors. AID 2546. hit rate 3.5% among 310,000;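 further: Gal4-VP16 expression switched on by copper sulfate through the metallothionein promoter; nearly all actives have a fitted effect of over 50% in size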
IL1B secr inh = inflammasome signaling inhibition, IL-1 beta readout. THP-1 LPS/ATP IL-1B secretion, AlphaLISA, 16 h; stronger effect = lower value. activity change, % at 57.5 µM. hit rate 4.7% among 360,000. AID 743279; in the data active means activity change below about -50%; inconclusive means mostly about -30% to -49%
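THP-1 cells pretreated 1 hr with compounds (up to 57.5 uM final), then stimulated with LPS (250 ng/mL final) plus ATP (1.25 mM final); secreted IL-1B measured by AlphaLISA after 16 hr, decreased signal indicating inhibition.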
DT40 TDP1 CPT = DT40-hTDP1 cell growth loss with CPT | Potency, µM (series often up to 46.2 µM), actives largely listed as inhibitors | hit rate 12% among 420,000 | chicken DT40 Tdp1-/-;hTDP1 cells + 20 nM CPT, ATP luminescence, 48 h; further: nearly all actives have a fitted effect of over 55% in size
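Cell growth measured by CellTiter-Glo luminescence after a minimum 48 h, 37 C compound exposure with 20 nM CPT in Tdp1-knockout DT40 cells stably expressing hTDP1, seeded 400/well; qHTS titration format.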
Large screens that a line does not name were inactive. Unless noted, the call rests on the fitted dose curve; in most records, active means well fitted curve in the direction sought with a large enough effect; inconclusive means small, poorly fitted or top-dose-only effect, or another doubt; inactive means no such curve, though single readings can be large; an effect the other way counts as inactive or inconclusive.

O=C(N[C@@H](C(=O)NCc1cccnc1)c1ccccc1)C(c1ccccc1)c1ccccc1	none (no result: DT40 TDP1 no CPT, RORg inh, Gal4-VP16 FLuc, IL1B secr inh, DT40 TDP1 CPT)
COc1ccc(C(=O)N2CCCC(C)(C(=O)NS(=O)(=O)C3CC3)C2)c(OC)c1 (stereo unspecified)	DT40 TDP1 no CPT 3.7µM, DT40 TDP1 CPT 2.1µM (no result: RORg inh, Gal4-VP16 FLuc)
CC(O)(c1ccccc1)c1nc(-c2cccc(C#N)c2)cs1 (stereo unspecified)	DT40 TDP1 no CPT inconclusive, DT40 TDP1 CPT inconclusive (no result: RORg inh, Gal4-VP16 FLuc)
COc1ccc(N2CCN(Cc3nc(Cc4cccc(F)c4)no3)C(C)C2)cc1 (stereo unspecified)	DT40 TDP1 no CPT 18µM
CCCNC(=O)NC(=O)CN(C)Cc1ccccc1C(F)(F)F	none (no result: DT40 TDP1 no CPT, RORg inh, Gal4-VP16 FLuc, IL1B secr inh, DT40 TDP1 CPT)
O=S(=O)(NCCN1CCOCC1)c1ccc(F)c(Cl)c1	DT40 TDP1 no CPT 16µM, DT40 TDP1 CPT 18µM
FC(F)(F)c1cnc(SCc2cn3ccsc3n2)c(Cl)c1	none (no result: DT40 TDP1 no CPT, RORg inh, Gal4-VP16 FLuc, IL1B secr inh, DT40 TDP1 CPT)
COc1cccc(/C=N/NC(=O)c2cc(-c3ccccn3)nc3ccccc23)c1O	DT40 TDP1 no CPT 8.2µM, DT40 TDP1 CPT 9.2µM (no result: RORg inh, Gal4-VP16 FLuc)
CN(C)C(=O)c1cccc(-c2cc(NC=O)c3ncc(-c4ccc(F)c(Cl)c4)n3c2)c1	DT40 TDP1 no CPT 23.1µM, DT40 TDP1 CPT 16.4µM (no result: RORg inh, Gal4-VP16 FLuc)
COC(=O)c1c(N)[nH]c(C(=O)c2ccccc2)c1-c1ccc(Br)cc1	DT40 TDP1 no CPT inconclusive, DT40 TDP1 CPT 16µM (no result: RORg inh, Gal4-VP16 FLuc)
CCCNC(=O)C1(C)CCCN(C(=O)c2cc(F)ccc2C)C1 (stereo unspecified)	none (no result: RORg inh, Gal4-VP16 FLuc)
Fc1cccc(NC(=S)NCc2ccccc2Cl)c1	RORg inh 7.1µM, Gal4-VP16 FLuc 11µM, IL1B secr inh inconclusive, DT40 TDP1 CPT inconclusive
CCOc1cc(/C=N/Nc2nnc(C)n2N)ccc1OC(C)=O	DT40 TDP1 no CPT 16.4µM, RORg inh 11.2µM, Gal4-VP16 FLuc inconclusive, DT40 TDP1 CPT inconclusive
CCOC(=O)C1=CCN(S(=O)(=O)c2ccccc2Cl)C1c1ccc(Cl)c(Cl)c1 (stereo unspecified)	DT40 TDP1 no CPT inconclusive, DT40 TDP1 CPT inconclusive (no result: RORg inh, Gal4-VP16 FLuc)
CCN(CC)C(=O)c1cccc(-c2csc(C(C)(O)c3cccc(F)c3)n2)c1 (stereo unspecified)	DT40 TDP1 no CPT 23µM, DT40 TDP1 CPT 18µM (no result: RORg inh, Gal4-VP16 FLuc)
CCOc1ccc(NC(=S)N2CCC(c3ccc(C)cc3)C2)cc1 (stereo unspecified)	DT40 TDP1 no CPT 13µM, RORg inh inconclusive, Gal4-VP16 FLuc inconclusive, DT40 TDP1 CPT inconclusive
Cc1ccc(CNC(=O)C(=O)NCCC2CCCCN2S(=O)(=O)c2ccccc2)cc1 (stereo unspecified)	DT40 TDP1 no CPT 15µM, DT40 TDP1 CPT inconclusive (no result: RORg inh, Gal4-VP16 FLuc)
Brc1c(CSc2nc3ccccc3o2)nc2ccccn12	none (no result: DT40 TDP1 no CPT, RORg inh, Gal4-VP16 FLuc, IL1B secr inh, DT40 TDP1 CPT)
CCC(=O)Nc1ccc(S(=O)(=O)Nc2cccnc2)cc1	none
CCOc1ccc(N2C(=O)CCS2(=O)=O)cc1S(=O)(=O)NCc1ccco1	none (no result: DT40 TDP1 no CPT, RORg inh, Gal4-VP16 FLuc, IL1B secr inh, DT40 TDP1 CPT)
Cn1c(=O)n(C)c2cc(N3CCOCC3)c(NS(=O)(=O)c3ccc(F)cc3)cc21	DT40 TDP1 no CPT inconclusive, DT40 TDP1 CPT inconclusive (no result: RORg inh, Gal4-VP16 FLuc, IL1B secr inh)
O=C(Nc1cccc(Cl)c1N1CCOCC1)c1ccco1	DT40 TDP1 no CPT inconclusive, IL1B secr inh inconclusive, DT40 TDP1 CPT inconclusive
COc1ccccc1NC(=O)CN1CCN(CC(=O)Nc2ccc(OCc3ccccc3)cc2)CC1	DT40 TDP1 no CPT 16.4µM, RORg inh inconclusive, Gal4-VP16 FLuc inconclusive, IL1B secr inh inconclusive, DT40 TDP1 CPT inconclusive
CCN(CC)C(=O)c1cccc(-c2csc(C(C)(NC(C)=O)c3ccccc3)n2)c1 (stereo unspecified)	DT40 TDP1 no CPT inconclusive, DT40 TDP1 CPT inconclusive (no result: RORg inh, Gal4-VP16 FLuc)
O=C(CSc1nnc(C2COc3ccccc3O2)o1)Nc1nccs1 (stereo unspecified)	RORg inh inconclusive, Gal4-VP16 FLuc 22.4µM, DT40 TDP1 CPT inconclusive
COC(=O)[C@@]1(Cc2ccc(F)cc2)[C@H]2c3cc(C(=O)N(C)C)n(C)c3C[C@H]2CN1C(=O)c1ccccc1	DT40 TDP1 no CPT inconclusive, DT40 TDP1 CPT inconclusive
CCC(CC)C(=O)N(C)c1c(C)nc2c(OCc3ccc(F)c(F)c3)cccn12	DT40 TDP1 no CPT 21µM, DT40 TDP1 CPT inconclusive (no result: RORg inh, Gal4-VP16 FLuc)
Cn1c(=O)c2c(nc(Br)n2CC(=O)C23CC4CC(CC(C4)C2)C3)n(C)c1=O	DT40 TDP1 no CPT 18.4µM, DT40 TDP1 CPT 23.1µM
CC[C@@H](C)[C@H](NC(=O)OC(C)(C)C)c1nnc(S(=O)(=O)Cc2cc(C)ccc2C)o1	DT40 TDP1 no CPT 2.3µM, RORg inh inconclusive, Gal4-VP16 FLuc inconclusive, DT40 TDP1 CPT 1.3µM
